Data: PubChem BioAssay (NCATS)
A number with no mark means an inactive call. Calls of active or inactive are those of the source. The call rests on the fitted dose curve; in most records, active means well fitted activation curve with a large enough effect; inconclusive means small, poorly fitted or top-dose-only effect; inactive means flat fitted curve, though single readings scatter.

assay: Confirmation and Secondary Assay for Modulators of Hemoglobin Beta Chain Splicing at IVS2 654 locus (AID 910); conditions: HeLa EGFP-654 splicing reporter, GFP fluorescence, 48 h; series mostly up to 46.1 µM; activation (splicing correction): at the top concentration;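 further: HeLa cells stably carrying EGFP split by mutant beta-globin IVS2-654 intron; % of control where 0% means no effect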
From the text: NIH Chemical Genomics Center [NCGC] NIH Molecular Libraries Screening Centers Network [MLSCN] MLSCN Grant: 1 X01 MH080684-01 PI Name: Dr. Ryszard Kole NCGC Assay Overview: Modulation of Alternative Splicing as Therapy Abnormal splicing is associated with a number of diseases, including cancer and genetic diseases such as cystic fibrosis, muscular dystrophy and beta-thalassemia. Alteration of disease associated splicing patterns provides a promising target for treatment. […] Mutations in the second intron of the b-globin gene at positions 654 or 705 are clinically relevant and cause mis-splicing which results in an out of frame gene product. […] EGFP-654 HeLa Cells as screen system. HeLa cell lines were stably transfected with a construct in which the EGFP (enhanced green fluorescent protein) cDNA was interrupted by the second intron of the beta-globin gene (IVS2-654). The ISV2 intron contains mutations which cause mis-splicing of EGFP and premature termination of EGFP which results in a nonfluorescent protein product. […] Expression of the transgene was driven by the CMV promoter. We concluded that a low molecular weight compound, which restored correct splicing of intron 2 would also generate functional EGFP protein, resulting in a fluorescent signal. Thus, the HeLa cells that express the EGFP-654 construct can be used for high throughput screening of a chemical library.
NCGC Assay Protocol Summary: Confirmatory Screening. Freshly thawed HeLa EGFP-654 cells were seeded in 5 ul of optimem media (Invitrogen) containing 2 % fetal calf serum (Hyclone) and 1x penicillin/streptomycin (Invitrogen) at a concentration of 500 cells per well in 1536-well plates. Cells were incubated overnight at 37C in 5% CO2. The next day, cells were treated with DMSO, 500 nM antisense ISV2 654 PNA control oligo, or library compound and allowed to grow at 37C in 5% CO2 for 2 days. The PNA oligo blocked the mutation site in the intron and allowed proper (wild type) splicing to occur, resulting in full length EGFP expression and also allowed for optimization of the assay parameters. Plates were read in the Acumen Explorer (TTP Labtech) using 488 nm laser excitation and 500-520 nm emission PMT filter in a 1 x 8 uM capture mode. Fluorescnet objects ranging in size from 5 to 250 uM were measured and the total peak GFP intensity for each well was used for data analysis. Keywords: Thalassemia, beta-thalassemia, beta-globin, EGFP, ISV2 654, ISV2 705, SSO, PNA, antisense, splicing, MLSMR, MLSCN, NIH Roadmap, qHTS, NCGC

SMILES | activation (splicing correction) | outcome
NC(=O)c1cc[n+](CC2=C(C(=O)O)N3C(=O)C(NC(=O)C(c4ccccc4)S(=O)(=O)[O-])C3SC2)cc1 (stereo not given) | 10.4% | –
C=CC(C1=CC(=O)C(OC)=CC1=O)c1ccc(OC)cc1 (stereo not given) | 1.26% [at 38.3 µM] | –
CNC1C(O)C(O[C@H]2C(O)[C@@H](OC3OC(CN)=CCC3N)[C@H](N)C[C@@H]2N)OC[C@]1(C)O (stereo not given in full) | 3.3% | –
Cc1onc(-c2c(Cl)cccc2Cl)c1C(=O)NC1C(=O)N2C1SC(C)(C)C2C(=O)O (stereo not given) | 5.24% | –
CO[C@@]1(NC(=O)Cc2cccs2)C(=O)N2C(C(=O)O)=C(COC(N)=O)CSC21 (stereo not given in full) | 5.62% | –
CC(=O)OCC(=O)[C@@]1(O)CCC2C3CCC4=CC(=O)CC[C@]4(C)C3C(=O)C[C@]21C (stereo not given in full) | 0.495% | –
CC1(C)CC[C@]2(C(=O)O)CC[C@@]3(C)C(=CCC4[C@@]5(C)CCC(O)C(C)(C)C5CC[C@@]43C)C2C1 (stereo not given in full) | -3.73% | –
COc1cc(C2c3cc4c(cc3C(OC3OC5COC(C)O[C@@H]5C(O)C3O)C3COC(=O)C23)OCO4)cc(OC)c1O (stereo not given in full) | 24.7% | –
CNCC(O)c1cccc(O)c1 (stereo not given) | 10.4% | –
CC(C)c1c(O)ccc2c1CCC1C(C)(C)CCC[C@@]21C (stereo not given in full) | -7.5% | –
CC1CC2C3CC(F)C4=CC(=O)C=C[C@@]4(C)[C@@]3(F)C(O)C[C@]2(C)[C@]1(O)C(=O)COC(=O)C(C)(C)C (stereo not given in full) | -1.46% | –
CC1CC[C@@]2(C(=O)O)CC[C@]3(C)C(=CCC4[C@@]5(C)CCC(O)C(C)(C)C5CC[C@@]43C)C2C1C (stereo not given in full) | -1.02% [at 38.3 µM] | –
C=C1C2CC[C@@]3(C)C(c4ccoc4)OC(=O)C[C@@]13OC1CC(OC(C)=O)C(C)(C)C(CC(=O)OC)[C@@]12C (stereo not given in full) | -6.48% | –
CC(CCC(=O)O)C1CCC2C3C(=O)CC4CC(=O)CC[C@@]4(C)C3CC(=O)[C@]12C (stereo not given in full) | -1.49% | –
CCC(=O)O[C@H]1C(O[C@@H]2C(C)[C@H](O[C@H]3C[C@@](C)(OC)C(O)C(C)O3)C(C)C(=O)OC(CC)[C@@](C)(O)C(O)[C@H](C)C(=O)C(C)C[C@]2(C)O)OC(C)CC1N(C)C (stereo not given in full) | -8.3% | –
COc1c2ccoc2c(OC)c2oc(=O)ccc12 | -2.11% [at 38.3 µM] | –
Nc1ncnc2c1[nH]c(=O)n2C1CC(O)C(CO)O1 (stereo not given) | -0.154% [at 38.3 µM] | –
CNC(C)C1CC[C@H](N)[C@@H](OC2C(N)C[C@H](N)[C@@H](OC3OC[C@](C)(O)C(NC)[C@H]3O)C2O)O1 (stereo not given in full) | 3.34% | –
COc1ccc(C2COc3c(ccc(O)c3OC)C2)c(OC)c1O (stereo not given) | 5.54% | –
CNC1C(O)C2OC3OC(C)CC(=O)[C@@]3(O)O[C@H]2[C@H](NC)C1O (stereo not given in full) | 2.52% | –

SMILES | activation (splicing correction) | outcome
COc1cc(C2c3cc4c(cc3C(O)[C@H]3COC(=O)C23)OCO4)cc(OC)c1OC (stereo not given in full) | – | inactive
O=C(O)C(S)[C@@H](S)C(=O)O (stereo not given in full) | 9.1% | –
CC(C)CC1C(=O)N2CCCC2C2(O)O[C@@](NC(=O)C3C=C4c5cccc6[nH]c(Br)c(c56)CC4N(C)C3)(C(C)C)C(=O)N12 (stereo not given in full) | -8.85% | –
C=C1c2c(Cl)ccc(O)c2C(O)=C2C(=O)[C@]3(O)C(O)=C(C(N)=O)C(=O)C(N(C)C)C3C(O)C12 (stereo not given in full) | -7.93% | –
NC1C(O)OC(CO)[C@@H](O)[C@@H]1O[C@H]1O[C@@H](C(=O)O)C(O)C(O)C1O (stereo not given in full) | 0.0942% [at 38.3 µM] | –
O=c1c(-c2ccc(O)cc2)coc2c(C3OC(CO)C(O)C(O)C3O)c(O)ccc12 (stereo not given) | 0.573% | –
COc1ccc(/C=C/C(=O)c2cc(O)ccc2O)cc1 | 8.36% | –
CC1CC[C@@]23CCC4(C)[C@@]5(C)CCC6C(C)(C)C(=O)CC[C@@]6(C)C5C=C[C@@]4(OC2=O)C3C1C (stereo not given in full) | 0.921% [at 38.3 µM] | –
C#CCCCCCCCCCCCC(O)CC(O)COC(C)=O (stereo not given) | -7.54% | –
CC(CCC(=O)O)C1CCC2C3CC[C@H]4CC(O)CC[C@@]4(C)C3CC[C@@]12C (stereo not given in full) | -6.74% | –
COc1c(CC(=O)c2cc3c(cc2O)OC(C)(C)C(O)C3)ccc2c1C=CC(C)(C)O2 (stereo not given) | -4.35% | –
CC(=O)Oc1c(-c2ccccc2)oc2c(CC=C(C)C)c3c(c(OC(C)=O)c2c1=O)C=CC(C)(C)O3 | -2.23% [at 38.3 µM] | –
C=C1C(=O)OC2C1CC/C(C)=C/CCC1(C)OC21 (stereo not given) | -1.46% [at 38.3 µM] | –
COc1c2ccoc2cc2oc(C)cc(=O)c12 | -0.985% [at 38.3 µM] | –
COc1cc(OC)c2c(OC)c(-c3ccc4c(c3)OCO4)c(=O)oc2c1 | -1.07% [at 38.3 µM] | –
COC(=O)CC1C(C)(C)C(=O)C2CC3C4=CC(=O)OC(c5ccoc5)[C@]4(C)CCC3[C@@]1(C)C2=O (stereo not given in full) | -4.08% | –
NC(=O)c1ccc[n+]([C@@H]2OC(COP(=O)([O-])OP(=O)(O)OCC3OC(n4cnc5c(N)ncnc54)C(O)C3O)C(O)C2O)c1 (stereo not given in full) | 5.41% | –
COc1cc(C(C)=O)cc(OC)c1O | -2.61% [at 38.3 µM] | –
COc1cc2c(c(OC)c1OC)-c1ccc(OC)c(=O)cc1C(NC(C)=O)CC2 (stereo not given) | -7.01% | –
CNC1CCC(c2ccc(Cl)c(Cl)c2)c2ccccc21 (stereo not given) | -7.58% | –
